Results filed as inconclusive are left out. Calls of active or inactive are those of the source. The calls were made as follows: active = hit-call score of the fitted dose curve at least 0.9, where 1 is the maximum; inconclusive = response in the unintended direction; inactive = score below 0.9.
Each compound was assayed on HMG-CoA synthase (HMGCS2), HMGCS2 (gene 3158) (assay: CLD_HMGCS2_24hr: CellzDirect (CLD) Gene Expression Assay for HMG-CoA synthase (HMGCS2) at 24 hours (AID 2283691)).
Protocol: CLD_24hr is a cell-based, multiplexed-readout assay that uses hepatocyte, a human liver primary cell, with measurements taken at 24 hours after chemical dosing in a 96-well plate.CLD_HMGCS2_24hr is one of 16 assay component(s) measured or calculated from the CLD_24hr assay. It is designed to make measurements of mRNA induction, a form of inducible reporter, as detected with chemiluminescence signals by Quantitative Nuclease Protection Assay (qNPA) technology.Data from the assay component CLD_HMGCS2_24hr was analyzed at the endpoint, CLD_HMGCS2_24hr, in the positive analysis fitting direction relative to DMSO as the negative control and baseline of activity. Using a type of inducible reporter, gain-of-signal activity can be used to understand changes in the reporter gene as they relate to the gene HMGCS2. Furthermore, this assay endpoint can be referred to as a primary readout. To generalize the intended target to other relatable targets, this assay endpoint is annotated to the lyase intended target family, where subfamily is HMG-CoA synthase.
Human hepatocyte cultures were treated daily for two consecutive days with fresh dosing solutions containing appropriate concentrations of the 320 ToxCast chemicals (chemical identities were blinded to CellzDirect and other ToxCast collaborators), vehicle control (0.2% DMSO), and positive control inducers as summarized in Table 1. Due to the large number of treatment groups and chemicals examined, the ToxCast chemicals were divided into two groups (spanning two independent cultures of hepatocytes from separate donor preparations (Hu778: ToxCast plates 1 and 2; Hu776: ToxCast plates 3 and 4). Each preparation of human hepatocyte cultures was treated with respective vehicle control, medium only control, set of six positive controls/reference chemicals for the five hepatic receptor pathways, and a subset of eight of the ToxCast chemicals (indoxacarb, pyrithiobac-sodium, norflurazon, cyhalofop-butyl, methomyl, thiram, acetochlor, and propiconazole). These replicate data, coupled with internal replicates designed within the blinded ToxCast chemical library, provided additional data to evaluate interindividual differences between hepatocyte preparations and their potential impact on chemical profiles.Cell morphology and integrity were evaluated using phase-contrast microscopy as an indicator of hepatocyte cell health (Tyson & Green, 1987). Cultures for each treatment group (i.e., media, vehicle [0.2% DMSO], positive control inducers [multiple concentrations], and the ToxCast chemicals [multiple concentrations]) were observed and cell morphology was assessed relative to vehicle control cultures at each harvest time point (0, 6, 24, or 48 h). […] Images were evaluated at the conclusion of the study to assess changes in cell integrity and account for the effects of chemical exposure on uncharacteristic changes in concentration-dependent gene expression profiles. The results from these determinations of apparent cytotoxicity were annotated (yes/no) alongside the corresponding qNPA data for reference.At the conclusion of each treatment period, hepatocyte cultures (96-well) were washed with 1 volume of HBSS, lysed by addition of 25 ul ArrayPlate lysis buffer (HTG, Tucson, AZ), and 70 ul/well of Denaturation Oil, denatured by incubation at 95C for 10 min, and frozen at approximately -70C until analysis by nuclease protection assay (qNPA) (Roberts et al., 2007). For qNPA analysis, cell lysates were thawed at 50C for approximately 30 min, qNPA probes were added, and samples were incubated at 95C for 10 min to begin the detection process by denaturing the target RNA, dissociating the duplexes and secondary structure hybridization. At the conclusion of the hybridization period, S1 nuclease reagent was added to each sample to digest all nonprotected nucleotides at 50C for 60-90 min. […]

SMILES	outcome	AC50
N#CSCSc1nc2ccccc2s1	inactive	–
COc1c(Cl)ccc(Cl)c1C(=O)O	inactive	–
CCOC(=O)COc1cc(-n2ncc(C(F)(F)F)c(C)c2=O)c(F)cc1Cl	inactive	–
CCCCOC(=O)[C@@H](C)Oc1ccc(Oc2ccc(C(F)(F)F)cn2)cc1	inactive	–
Oc1ccc(C(c2ccc(O)cc2)C(Cl)(Cl)Cl)cc1	inactive	–
CCCCC(CC)COC(=O)c1ccccc1C(=O)O (centres undefined)	inactive	–
O=C(O)C1(C(=O)Nc2ccc(Cl)cc2Cl)CC1	–	34.9 µM (active)
C#CCOC(=O)[C@@H](C)Oc1ccc(Oc2ncc(Cl)cc2F)cc1	inactive	–
CCCOC(=O)NCCCN(C)C	inactive	–
COC(=O)c1ccc(CNS(C)(=O)=O)cc1S(=O)(=O)NC(=O)Nc1nc(OC)cc(OC)n1	inactive	–
OB(O)O	inactive	–
CCOC(=O)C(C)Oc1ccc(Oc2cnc3cc(Cl)ccc3n2)cc1 (centres undefined)	inactive	–
CC(C)(c1ccc(O)cc1)c1ccc(O)cc1	inactive	–
CCOC(=O)NCCOc1ccc(Oc2ccccc2)cc1	inactive	–
COC(=O)c1ccccc1S(=O)(=O)NC(=O)Nc1nc(OC(F)F)cc(OC(F)F)n1	inactive	–
COC(=O)c1c(Cl)nn(C)c1S(=O)(=O)NC(=O)Nc1nc(OC)cc(OC)n1	inactive	–
CSC(=O)c1cccc2nnsc12	–	7.33 µM (active)
CCCOC(=O)c1ccc(C(=O)OCCC)nc1	inactive	–
CCOC(=O)C(C)Oc1ccc(Oc2nc3ccc(Cl)cc3o2)cc1 (centres undefined)	inactive	–
CCC(C)OC(=O)N1CCCCC1CCO (centres undefined)	inactive	–
c1ccc(Nc2ccccc2)cc1	inactive	–
COC(=O)c1ccccc1C(=O)O	inactive	–
CCCCOC(=O)C(C)Oc1ccc(Oc2ccc(C(F)(F)F)cn2)cc1 (centres undefined)	inactive	–
CCSC(=O)N(CC(C)C)CC(C)C	inactive	–

From PubChem BioAssay (EPA / NIEHS)
